FID counter: displaces DNA intercalator in HCV helicase counter-screen | DNA fluorescent intercalator displacement, fluorescence | inhibition, % at 7.9 µM | 0.17% of 290,000 active | AID 1845; in the data active = inhibition above about 37%;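 note: 0% = vehicle and 100% = reference compound; higher means more ethidium bromide displaced from hairpin DNA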
IEC-6 tox: IEC-6 cytotoxicity, counter-screen for KLF5 inhibitors; luminescence viability; inhibition, % at 5 µM; 0.78% of 290,000 active;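 note: 0% = plate median of test compound wells and 100% = cytotoxic reference compound wells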
GPR7 antag: blocks human GPR7 receptor signaling; P48145; GPR7-expressing cells, fluorescence antagonist assay; inhibition, % at 4.4 µM; 1.1% of 290,000 active; AID 1861; in the data active = inhibition above about 16%, passing the limit was not always enough;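 note: cells stimulated with the agonist NPW; 0% = agonist with vehicle and 100% = vehicle without agonist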
Target sequence (P48145 whole entry, looked up): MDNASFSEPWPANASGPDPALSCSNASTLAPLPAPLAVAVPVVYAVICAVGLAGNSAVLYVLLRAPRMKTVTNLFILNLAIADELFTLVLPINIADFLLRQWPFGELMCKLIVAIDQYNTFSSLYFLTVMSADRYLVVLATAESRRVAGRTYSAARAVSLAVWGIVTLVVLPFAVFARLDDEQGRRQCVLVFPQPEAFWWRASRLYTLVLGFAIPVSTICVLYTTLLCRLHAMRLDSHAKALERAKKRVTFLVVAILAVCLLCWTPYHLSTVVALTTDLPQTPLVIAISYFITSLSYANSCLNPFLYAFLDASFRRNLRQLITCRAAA
BaF3 tox: parental Ba/F3 viability inhibition as JAK2V617F counter-screen | CellTiter-Glo ATP luminescence | inhibition, % at 5.6 µM | 1.1% of 220,000 active | AID 1486;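 active = inhibition above a per-campaign cutoff, the mean inhibition of all tested compounds plus 3 SD, cut at about 27% in these data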;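 note: 0% = DMSO wells and 100% = JAK Inhibitor I control wells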
KLF5 inhibitor: kruppel-like factor 5 inhibition; inhibition, % at 5 µM; 0.23% of 290,000 active; DLD-1 KLF5 promoter-luciferase reporter, luminescence; AID 1700;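 active = inhibition above a per-plate limit of that plate's mean compound inhibition plus 3 SD, cut at about 60% in these data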;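 note: 0% = DMSO wells and 100% = LY294002 at 200 µM; higher means less KLF5 promoter-driven luciferase light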
Ba/F3 V617F tox: reduce viability of Ba/F3 cells dependent on JAK2V617F; AID 1446; Ba/F3 EpoR-JAK2V617F viability, ATP luminescence; 1.1% of 220,000 active; inhibition, % at 5.6 µM;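 active = inhibition above the campaign mean plus 3 SD over all tested compounds, cut at about 24% in these data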;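 note: cytokine-independent growth of Ba/F3 cells driven by EpoR plus mutant JAK2; 0% = DMSO-treated cells and 100% = JAK inhibitor I control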
IEC-6 tox confirm: IEC-6 cytotoxicity, confirmation assay | shares compounds with IEC-6 tox | IEC-6 rat intestinal epithelial viability, luminescence | inhibition, % at 5 µM | 63% of 1,900 active | AID 1907;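 note: 0% = vehicle and 100% = reference cytotoxic drug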
GPR7 antag conf: confirmation of human GPR7 antagonists; GPR7-expressing cells, calcium fluorescence antagonist mode; 52% of 2,400 active; shares compounds with GPR7 antag; inhibition, % at 4.4 µM; in the data active = inhibition above about 24%;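 note: stimulated with the GPR7 agonist NPW; 0% = agonist plus vehicle and 100% = vehicle alone without agonist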
MCHR1 antagonist: MCHR1 (human) antagonism in GPR7 counter-screen; MCHR1-expressing cells, fluorescence antagonist assay; inhibition, % at 4.4 µM; 62% of 2,400 active; shares compounds with GPR7 antag;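 note: 0% = vehicle with agonist and 100% = vehicle without agonist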
Numbers without * were called inactive. Rows were chosen to be rich in hits. Some 2.6% of all compounds tested hit in one or more screens of this group. Cut-off read from the data, not from the text of the source, unless noted: active = inhibition above about 22%; inactive = the rest.

How did Cc1cc(-c2ccc(C(C)C)c(S(=O)(=O)N3CCN(c4ccccc4)CC3)c2)on1 do in these assays?
FID counter: -34.5; IEC-6 tox: 77.6*; GPR7 antag: 27.4*; KLF5 inhibitor: 49.7; IEC-6 tox confirm: 52.8*; GPR7 antag conf: 29.7*; MCHR1 antagonist: 39.7*

Results for Cc1ccc(S(=O)(=O)Nc2cccc3cccnc23)c([N+](=O)[O-])c1 ?
FID counter: -10.5; IEC-6 tox: 66.1*; GPR7 antag: 11.2; KLF5 inhibitor: -6.1; IEC-6 tox confirm: 47.3*

How did CCC(C)NCCOCCOc1ccc(Cl)c2ccccc12 (configuration not stated) do in these assays?
FID counter: 50.9*; IEC-6 tox: 33.9*; GPR7 antag: 70.9*; BaF3 tox: 0.9; KLF5 inhibitor: -14.3; Ba/F3 V617F tox: 5.2; IEC-6 tox confirm: 14.8; GPR7 antag conf: 49.7*; MCHR1 antagonist: 52.8*

How did CN(C)c1ccc(-c2nn3c(-c4ccccc4Cl)nnc3s2)cc1 do in these assays?
FID counter: 0.3; IEC-6 tox: 35.3*; GPR7 antag: 24.8*; BaF3 tox: 12.5; KLF5 inhibitor: 23.4; Ba/F3 V617F tox: 8.6; IEC-6 tox confirm: 56.9*; GPR7 antag conf: 32.7*; MCHR1 antagonist: 75.5*

What do the screens show for `Cc1ccc(NC(=O)C2CCN(S(=O)(=O)c3ccc4c(c3)NC(=O)C(C)S4)CC2)cc1Cl` (configuration not stated)?
FID counter: -27.7; IEC-6 tox: 22.1*; GPR7 antag: 37.5*; KLF5 inhibitor: -3.9; IEC-6 tox confirm: 4.2; GPR7 antag conf: 69.5*; MCHR1 antagonist: 75.2*

What do the screens show for `CC(C)c1ccc(C(C)NC(=S)NC2CCCCC2)cc1` (configuration not stated)?
FID counter: -35.6; IEC-6 tox: -6.4; GPR7 antag: -15.8; KLF5 inhibitor: -19.5

What do the screens show for `Cc1ccc(NC(=O)c2nc(S(=O)(=O)Cc3ccccc3)ncc2Cl)cc1`?
FID counter: -18.8; IEC-6 tox: 97.0*; GPR7 antag: 35.4*; KLF5 inhibitor: 12.6; IEC-6 tox confirm: 18.9; GPR7 antag conf: 59.8*; MCHR1 antagonist: 98.3*

Results for COc1ccc(C(=O)N/N=C/c2sc3ccccc3c2O)cc1 ?
FID counter: -16.3; IEC-6 tox: 27.0*; GPR7 antag: -0.7; BaF3 tox: 7.4; KLF5 inhibitor: -12.5; Ba/F3 V617F tox: 0.7; IEC-6 tox confirm: 12.3

How did Cc1ccc(S(=O)(=O)c2ccc([N+](=O)[O-])cn2)cc1 do in these assays?
FID counter: -0.4; IEC-6 tox: 101.4*; GPR7 antag: 24.9; KLF5 inhibitor: 46.6; IEC-6 tox confirm: 13.2

Results for CC(=O)NCCn1c(SCc2ccccc2C)nc2ccccc2c1=O ?
FID counter: -14.5; IEC-6 tox: 11.2; GPR7 antag: -15.2; BaF3 tox: 2.9; KLF5 inhibitor: 6.4; Ba/F3 V617F tox: -1.9

Results for CS(=O)(=O)c1sc(C#N)c2c1C(=O)CC(c1ccccc1)C2 (configuration not stated) ?
FID counter: -1.4; IEC-6 tox: 75.2*; GPR7 antag: 75.0*; BaF3 tox: 91.8*; KLF5 inhibitor: -11.0; Ba/F3 V617F tox: 99.0*; IEC-6 tox confirm: 19.6; GPR7 antag conf: 96.9*; MCHR1 antagonist: 93.8*

How did O=C(c1ccc(Cl)cc1)C(CN1CCCCC1)c1ccccc1 (configuration not stated) do in these assays?
FID counter: -3.9; IEC-6 tox: 22.4*; GPR7 antag: 54.9*; KLF5 inhibitor: -25.3; IEC-6 tox confirm: 20.0; GPR7 antag conf: 65.5*; MCHR1 antagonist: 82.2*

How did CCCc1nc(-c2ccccc2)c(-c2ccc(OC)c(OC)c2)c(=O)[nH]1 do in these assays?
FID counter: -25.2; IEC-6 tox: 6.8; GPR7 antag: -6.9; KLF5 inhibitor: -28.1

Results for CC1(CC(=O)N/N=C/c2ccc(-c3ccc(C(=O)O)cc3)o2)OCCO1 ?
FID counter: 2.6; IEC-6 tox: -5.3; GPR7 antag: -14.7; BaF3 tox: -4.9; KLF5 inhibitor: -20.1; Ba/F3 V617F tox: -5.9

How did CCN(CC)S(=O)(=O)c1ccc2c(c1)N(CC(=O)NCc1ccco1)C(=O)CO2 do in these assays?
FID counter: -10.6; IEC-6 tox: -0.9; GPR7 antag: 10.9; BaF3 tox: 2.4; KLF5 inhibitor: -34.1; Ba/F3 V617F tox: -3.0

How did O=C(C[n+]1cc(-c2ccc(Cl)cc2)n2c1CCC2)N1c2ccccc2Sc2ccccc21 do in these assays?
FID counter: 20.1; IEC-6 tox: -1.2; GPR7 antag: -7.2; BaF3 tox: 10.3; KLF5 inhibitor: -7.0; Ba/F3 V617F tox: 6.1

How did CC12CCC(C(=O)N(c3ccc(Cl)cc3)C1=O)C2(C)C (configuration not stated) do in these assays?
FID counter: 2.8; IEC-6 tox: 0.1; GPR7 antag: -0.3; BaF3 tox: 5.7; KLF5 inhibitor: -33.3; Ba/F3 V617F tox: 0.2

How did COc1ccc(Cc2nnc(NC(=O)C3CC(=O)N(CCc4ccc(F)cc4)C3)s2)cc1OC (configuration not stated) do in these assays?
FID counter: -51.2; IEC-6 tox: -4.0; GPR7 antag: 3.5; KLF5 inhibitor: 1.2

Results for Cc1cccc(CS(=O)(=O)c2ncc(Cl)c(C(=O)Nc3c(C)cccc3C)n2)c1 ?
FID counter: -37.4; IEC-6 tox: 35.0*; GPR7 antag: 50.6*; KLF5 inhibitor: -11.5; IEC-6 tox confirm: 11.2; GPR7 antag conf: 58.0*; MCHR1 antagonist: 97.4*

How did CCN1/C(=C/c2ccc3cc(C)ccc3[n+]2CC)Sc2cc(C)c(C)cc21 do in these assays?
FID counter: -7.9; IEC-6 tox: 38.6*; GPR7 antag: 28.4*; BaF3 tox: 89.1*; KLF5 inhibitor: -0.8; Ba/F3 V617F tox: 99.7*; IEC-6 tox confirm: 29.0*; GPR7 antag conf: 29.7*; MCHR1 antagonist: 14.2

Results for Cc1nc2ccc(NC(=O)c3ccc(Cl)c(S(=O)(=O)N(C)c4ccccc4)c3)cc2s1 ?
FID counter: -4.7; IEC-6 tox: 8.6; GPR7 antag: 0.9; BaF3 tox: 0.4; KLF5 inhibitor: -20.6; Ba/F3 V617F tox: -0.5

Screening data as filed in PubChem.
